Reference: PubChem BioAssay AID1159580 (chemical genetic matrix, 2015)
“And” between values parts separate entries of the source, which are not always exact repeats. Equal entries are not always repeated. In all, about 5,500 compounds went through this assay and about 2,000 (36%) were called active. Inconclusive results (about 18%) are left out. Rule as the data show it: active = normalized growth mostly below about 0.91 (no sharp cut-off); inconclusive = no clear call, values can overlap the other calls; inactive = mostly above about 0.92. Some of the results follow.

Assay: chemical genetic growth profiling, strain panel (AID 1159580);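 also: tested at 20 µM; growth read once vehicle control cultures reached saturation at 30 °C; 1 = growth at the plate median or of vehicle wells; lower values mean less growth of the strain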
Conditions: S. cerevisiae deletion strains, growth OD

Measured: normalized growth

N[C@@H](C(=O)O)[C@@H](O)[C@H](O)[C@H](O)CO
inactive: locus YAL013W, strain DEP1, stronger effect = lower value 1.01 | locus YAL021C, strain ccr4, stronger effect = lower value 1.01 | locus YAL026C, strain drs2, stronger effect = lower value 1.04 | locus YAL030W, strain snc1, stronger effect = lower value 1.03 | locus YBL061C, strain skt5, stronger effect = lower value 1.03 | locus YBR009C, strain hhf1, stronger effect = lower value 1.03 | locus YBR021W, strain FUR4, stronger effect = lower value 1.01 | locus YBR023C, strain chs3, stronger effect = lower value 1.04 | locus YBR171W, strain sec66, stronger effect = lower value 1.04 | locus YBR229C, strain ROT2, stronger effect = lower value 1 | locus YBR231C, strain swc5, stronger effect = lower value 1.03 | locus YBR279W, strain paf1, stronger effect = lower value 1.01 | locus YCL011C, strain gbp2, stronger effect = lower value 1.04 | locus YCL016C, strain dcc1, stronger effect = lower value 1.02 | locus YCL029C, strain bik1, stronger effect = lower value 1.02 | locus YCL061C, strain MRC1, stronger effect = lower value 1.02 | locus YCL069W, strain vba3, stronger effect = lower value 1.03 | locus YCR088W, strain abp1, stronger effect = lower value 1.02 | locus YDL005C, strain med2, stronger effect = lower value 1.03 | locus YDL035C, strain GPR1, stronger effect = lower value 1.03 | locus YDL040C, strain nat1, stronger effect = lower value 1.01 | locus YDL074C, strain BRE1, stronger effect = lower value 1.06 | locus YDL101C, strain DUN1, stronger effect = lower value 1.01 | locus YDL185W, strain tfp1, stronger effect = lower value 1.02 | locus YDL192W, strain arf1, stronger effect = lower value 1.03 | locus YDR001C, strain nth1, stronger effect = lower value 1.02 | locus YDR069C, strain doa4, stronger effect = lower value 1.02 | locus YDR101C, strain arx1, stronger effect = lower value 1.02 | locus YDR137W, strain rgp1, stronger effect = lower value 1.04 | locus YDR150W, strain NUM1, stronger effect = lower value 1.02 | locus YDR159W, strain sac3, stronger effect = lower value 1.07 | locus YDR162C, strain NBP2, stronger effect = lower value 1.01 | locus YDR195W, strain ref2 1.02 | locus YDR297W, strain sur2, stronger effect = lower value 1.03 | locus YDR318W, strain mcm21, stronger effect = lower value 1 | locus YDR334W, strain swr1, stronger effect = lower value 1.03 | locus YDR335W, strain msn5, stronger effect = lower value 1.03 | locus YDR388W, stronger effect = lower value 1.01 | locus YDR392W, strain spt3, stronger effect = lower value 1.02 | locus YDR502C, strain sam2, stronger effect = lower value 1.01 | locus YEL003W, strain gim4, stronger effect = lower value 1.03 | locus YEL037C, strain rad23, stronger effect = lower value 1.02 | locus YEL061C, strain CIN8 (second series), stronger effect = lower value 1.03 | locus YEL061C, strain CIN8, stronger effect = lower value 1.02 | locus YER015W, strain faa2, stronger effect = lower value 1.03 | locus YER016W, strain bim1, stronger effect = lower value 1.02 | locus YER110C, stronger effect = lower value 1.02 | locus YER111C, strain swi4, stronger effect = lower value 1.03 | locus YER155C, strain BEM2 (second series), stronger effect = lower value 1 | locus YER155C, strain BEM2, stronger effect = lower value 1.01 | locus YER167W, strain BCK2, stronger effect = lower value 1 | locus YFR010W, strain ubp6, stronger effect = lower value 1.04 | locus YGL078C, strain dbp3, stronger effect = lower value 1.01 | locus YGL086W, strain mad1, stronger effect = lower value 1.01 | locus YGL167C, strain pmr1, stronger effect = lower value 1.04 | locus YGL173C, strain kem1, stronger effect = lower value 1.04 | locus YGL227W, strain vid30, stronger effect = lower value 1.02 | locus YGL240W, strain doc1, stronger effect = lower value 1.02 | locus YGL248W, strain PDE1, stronger effect = lower value 1 | locus YGL253W, strain hxk2, stronger effect = lower value 1.04 | locus YGR135W, strain pre9, stronger effect = lower value 1.01 | locus YGR252W, strain gcn5, stronger effect = lower value 0.967 | locus YHR013C, strain ard1, stronger effect = lower value 1.05 | locus YHR027C, strain rpn1, stronger effect = lower value 1.04 | locus YHR030C, strain SLT2, stronger effect = lower value 1.01 and 1.05 | locus YHR079C, strain IRE1 (second series), stronger effect = lower value 1.02 | locus YHR079C, strain IRE1, stronger effect = lower value 1.03 | locus YHR094C, strain hxt1, stronger effect = lower value 1.02 | locus YHR129C, strain ARP1, stronger effect = lower value 1 | locus YHR142W, strain chs7, stronger effect = lower value 1.07 | locus YHR200W, strain rpn10, stronger effect = lower value 1.02 | locus YIL066C, strain RNR3, stronger effect = lower value 1.01 | locus YIL073C, strain SPO22, stronger effect = lower value 1.05 | locus YIL125W, strain kgd1, stronger effect = lower value 1.02 | locus YIR030C, strain dcg1, stronger effect = lower value 1.02 | locus YJL092W, strain hpr5, stronger effect = lower value 1.03 | locus YJL095W, strain BCK1 (second series), stronger effect = lower value 1.02 | locus YJL095W, strain BCK1, stronger effect = lower value 1.01 and 1.04 | locus YJL115W, strain asf1, stronger effect = lower value 1.04 | locus YJL129C, strain trk1, stronger effect = lower value 1.06 | locus YJL134W, strain LCB3, stronger effect = lower value 1.01 | locus YJL154C, strain vps35, stronger effect = lower value 1.02 | locus YJL164C, strain tpk1, stronger effect = lower value 1.03 | locus YJL166W, strain qcr8, stronger effect = lower value 1.03 | locus YJL168C, strain set2, stronger effect = lower value 1.02 | locus YJL187C, strain SWE1 (second series), stronger effect = lower value 1.01 | locus YJL187C, strain SWE1, stronger effect = lower value 1.05 | locus YJR043C, strain POL32, stronger effect = lower value 1.02
